Sampled rows, rich in hits. Any-hit rate of the full collection: about 3%.
Rv3671c inh: inhibitors of M. tuberculosis serine protease Rv3671c; inhibition, % at 5.96 µM; hit rate 0.048% among 320,000; AID 2606; in the data active = inhibition above about 38%;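 also: extracellular domain of Rv3671c used as enzyme; 0% = enzyme with DMSO and 100% = no enzyme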
Target sequence (P9WHR9 whole entry, looked up, the tested form may be a part): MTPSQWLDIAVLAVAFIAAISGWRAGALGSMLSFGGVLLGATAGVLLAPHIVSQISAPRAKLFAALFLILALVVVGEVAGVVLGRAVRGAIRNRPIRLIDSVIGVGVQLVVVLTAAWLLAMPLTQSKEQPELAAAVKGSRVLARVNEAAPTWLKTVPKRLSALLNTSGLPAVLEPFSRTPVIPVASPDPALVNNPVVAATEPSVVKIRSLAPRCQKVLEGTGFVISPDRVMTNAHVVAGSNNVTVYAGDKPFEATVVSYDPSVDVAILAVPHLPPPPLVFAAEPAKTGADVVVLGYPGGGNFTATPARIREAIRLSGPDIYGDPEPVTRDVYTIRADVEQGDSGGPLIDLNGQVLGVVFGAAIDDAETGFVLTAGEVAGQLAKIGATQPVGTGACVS
FBA Mtb inh: Mtb fructose-bisphosphate aldolase inhibition | P9WQA3 | purified M. tuberculosis FBA, fluorescence read-out | inhibition, % at 1 µM | hit rate 2.3% among 360,000 | AID 588726;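 also: 0% = vehicle and 100% = reference inhibitor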
GDH-TPI counter-1: counter-screen for M. tuberculosis FBA inhibitors: GDH-TPI coupled enzymes; AID 588335; hit rate 1.2% among 360,000; GDH-TPI coupled enzyme counterscreen, NADH absorbance; inhibition, % at 4.8 µM; in the data active = inhibition above about 30%;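 also: 0% = DMSO wells and 100% = wells lacking the enzyme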
Mtb BioA inh: BioA (M. tuberculosis) enzyme inhibition; inhibition, % at 9.99 µM; AID 602481; hit rate 0.096% among 360,000; purified M. tuberculosis BioA enzyme, plate reader; in the data active = inhibition above about 40%
FadD28 binding: M. tuberculosis FadD28 bisubstrate binding inhibition. inhibition, % at 12.5 µM. AID 588549. FadD28 bisubstrate probe binding, fluorescence polarization. hit rate 0.22% among 360,000; in the data active = inhibition above about 8.5%, passing the limit was not always enough
Mtb FBA inh conf: Mtb FBA inhibition, confirmed | shares compounds with FBA Mtb inh | purified M. tuberculosis FBA, fluorescence read-out | inhibition, % at 1 µM | hit rate 78% among 5,600 | AID 651616;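 also: 0% = vehicle wells and 100% = reference inhibitor wells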
GDH-TPI counter-2: inhibits GDH-TPI coupling enzymes, flagging Mtb FBA hits. AID 652141. GDH-TPI coupled enzyme counterscreen, fluorescence. hit rate 81% among 5,600. inhibition, % at 1 µM. shares compounds with FBA Mtb inh; in the data active = inhibition above about 10%
GDH-TPI dose: inhibits GDH-TPI coupling enzymes in dose response | shares compounds with FBA Mtb inh | GDH-TPI coupled enzyme assay, fluorescence, artifact counterscreen | IC50, µM | hit rate 79% among 170 | AID 652145; call rule not given here
Numbers without * were called inactive; . = no result given; + = active, no number. Rule as the data show it, unless noted: active = inhibition above about 27%; inactive = the rest.

SMILES	Rv3671c inh	FBA Mtb inh	GDH-TPI counter-1	Mtb BioA inh	FadD28 binding	Mtb FBA inh conf	GDH-TPI counter-2	others
COc1ccc(CC(=O)Nc2ccc(-c3cn4ccccc4n3)cc2)cc1	1	66*	4	0	-3	+	+
COC(=O)CSc1nc(-c2cccs2)ccc1C#N	3	71*	-4	.	-6	+	+
Cc1ccc2nc(-c3cc(N)cc(N)c3)oc2c1	17	4	8	0	-5	.	.
COc1ccc2[nH]c3c(NCCCOC(C)C)ncnc3c2c1	8	99*	2	.	1	63*	47*
COc1ccc(-n2c(N)c(C(=O)NCc3ccco3)c3nc4ccccc4nc32)cc1OC	-2	5	11	.	-3	.	.
COc1ccc(-c2nc3ccc(N4CCCC4)cc3c(=O)[nH]2)cc1OC	5	27*	24	-1	-2	5	-7
Cc1ccc2c(c1)c1c(c(=O)n(-c3ccccc3)c(=O)n1CC(=O)NCC1CCCO1)n2C (stereo unspecified)	-4	56*	-3	-1	-2	76*	52*
C/C=C(\C)C(=O)OC(C)(C)[C@@H]1Cc2cc3ccc(=O)oc3cc2O1	-9	93*	10	16	-1	157*	114*
Cc1ccc2c(c1)-c1nc3ccccc3cc1C2=NC1CCCCC1	-17	4	7	.	-3	.	.
Cc1ccc(S(=O)(=O)N(C)C)cc1NC(=S)NC(=O)C12CC3CC(CC(C3)C1)C2	-8	7	-12	.	-3	.	.
Cc1ccc(S(=O)(=O)N[C@@H]2CC[C@@H](CCNC(=O)Cc3ccccn3)O[C@@H]2CO)cc1	.	.	.	-2	.	.	.
CC(=O)Oc1cccc(-c2nc3ccccc3c(=O)o2)c1	2	0	12	.	-2	.	.
CCN1[C@H](C(=O)NCCN2CCCCC2)[C@@H](CO)[C@@H]2Cn3c(ccc(-c4ccc(OC)cc4)c3=O)[C@@H]21	.	.	.	2	.	.	.
Cc1cccc2c1-c1sc(C(=O)N3CCCCC3)cc1CO2	-8	42*	11	0	-3	11	19*
O=C(COc1ccc2c(c1)oc(=O)c1ccccc12)N[C@@H](Cc1c[nH]c2ccccc12)C(=O)O	0	7	10	0	-8	.	.
COc1ccc2c(c1)C(=O)CC(O)(C(F)F)O2 (stereo unspecified)	11	31*	4	.	0	72*	53*
CONC(=O)c1ccc(-c2cccc3nccn23)cc1	.	3	4	1	-3	.	.
CCC(=O)NC(c1ccco1)c1cc(Cl)c2ccccc2c1O (stereo unspecified)	-3	30*	12	-1	0	79*	56*
Nc1cc(C(=O)OCC(=O)N2CCCC2)ccc1Cl	-1	16	-4	1	-2	.	.
Cc1nn(-c2ccccc2)c2sc(C(=O)NCCN3CCOCC3)cc12	-8	33*	10	-1	-4	92*	83*
Cc1noc(C)c1NC(=O)N(C)C[C@H]1OCCCC[C@@H](C)Oc2ccc(NC(=O)C3CCCCC3)cc2C(=O)N([C@@H](C)CO)C[C@@H]1C	.	.	.	0	.	.	.
O=C(Nc1nnc(/C=C/c2ccccc2)s1)c1ccco1	4	34*	74*	-1	-2	-1	0
CN1CCN(CCCNC(=O)c2cn(C3CCCCC3)c(=O)c3c2c2ccccc2n3C)CC1	-2	31*	11	1	0	37*	41*
CCCCc1cc(=O)oc2cc(OCC(=O)N3CCC(C(N)=O)CC3)ccc12	-7	24	6	1	-3	.	.
CCCCCC(=O)Nc1ccc2oc(-c3cccnc3)nc2c1	-5	84*	4	5	-6	47*	44*
Cc1ccc(S(=O)(=O)N[C@@H]2CC[C@@H](CC(=O)NC3CCCCC3)O[C@@H]2CO)cc1	.	.	.	-2	.	.	.
COc1ccc(C(=O)NCCCN2CCOCC2)cc1	5	2	7	-2	-1	.	.
CCOC(=O)NN1C(=O)c2ccccc2NC1c1ccccc1 (stereo unspecified)	4	39*	8	2	-1	+	+

Assay outcomes from PubChem.
